The whole screen tested about 360,000 compounds, of which about 11,000 (3.1%) were called active. About 2% were inconclusive and are not listed. The list comes from a sample in which actives are over-represented; it also holds similar structures and randomly drawn compounds. Values without a mark were called inactive. No stated cut-off is given here; in the data, active means fluorescence intensity above about 16000; inconclusive means no clear call, values can overlap the other calls; inactive means below that.

This test is described as follows: counter-screen for toxin protease inhibitors: compound fluorescence, primary screen, artefact control for toxin protease inhibitor project, biochemical, multiplex microsphere, HTS (AID 624483). To be noted: compound autofluorescence counterscreen, microsphere flow cytometry; stronger effect = higher value. A general note: Counterscreens check selectivity or assay interference.
With `COCCNc1ncnc2c1ncn2[C@H]1CN(Cc2ccc(OC)cc2)C[C@@H](CO)O1`, the fluorescence intensity was 2990. To `O=C(O)C(=Cc1ccccc1[N+](=O)[O-])c1ccccc1` belongs 3020; to `CC/C(C)=N/Nc1nc2sc3c(c2c(=O)[nH]1)CC(C)(C)OC3`, 3170; to `O=C1NC[C@H](CCCCN2C[C@H](Cc3ccc(O)cc3)N(CC3CCCCC3)C(=O)C2=O)N(CCc2ccccc2)C1=O`, 4980. Under `CC(=O)Nc1cccc(OCC(=O)/C=C2\N(C)c3ccccc3C2(C)C)c1` stands 3790; under `O=C(CSCc1ccccc1Cl)NNC(=O)c1ccccc1`, 18500 (active); under `COc1ccc(C(=O)N/N=C2\CCS(=O)(=O)c3ccc(F)cc32)cc1OC`, 4530. In the case of `COc1ccc(OC)c(NC(=O)Cc2cccs2)c1`, the fluorescence intensity was 3820. In the case of `O=C(O)c1ccc(COCC(F)(F)F)cc1`, the fluorescence intensity is 16300 (active).

`CC1OC2C(OC1C)N(S(C)(=O)=O)CCN2S(C)(=O)=O` (stereo not given): the fluorescence intensity was 15900. Consider `COC(=O)[C@@]1(Cc2ccc(F)cc2)[C@H]2c3cc(C(=O)N4CCCC4)n(C[C@H](O)CO)c3C[C@H]2CN1C(=O)c1ccccc1`, for which the fluorescence intensity was 4320. Turning to `COc1ccc(NC(=O)c2oc3ccc(S(=O)(=O)N4CCOCC4)cc3c2C)cc1`, the fluorescence intensity was 4190. Turning to `CCC/C(O)=C1\C(=O)CC(C)(C)CC1=Nc1ccccc1OC`, the fluorescence intensity is 2780. On to `Cc1ccc(S(=O)(=O)N(c2cccc(C)c2)C2CCS(=O)(=O)C2)cc1` (stereo not given), for which the fluorescence intensity was 21200 (active).

As for `O=C(c1ccco1)N1CCN(C(=S)Nc2cc(F)cc(F)c2)CC1`, the fluorescence intensity was 5420.

Take `O=C(NCCCN1CCCCCC1)c1ccc(N2CCCC2=O)cc1`: the fluorescence intensity was 3260.

For the compound `O=C(Cc1ccccc1)N/N=C/c1ccc(Cl)cc1Cl`, the fluorescence intensity is 23400 (active).

As for `CCCCn1c(SCC(=O)NCC2CCCO2)nc2ccc(N3CCOCC3)cc2c1=O` (stereo not given), the fluorescence intensity is 21100 (active).

For the compound `CC1(C)CC(=O)C=C(NC2CC(C)(C)NC(C)(C)C2)C1`, the fluorescence intensity is 11500.

As for `NC(=O)COC(=O)c1cc(S(=O)(=O)N2CCN(c3ccccc3)CC2)ccc1Cl`, the fluorescence intensity is 2210.

Take `COc1ccccc1-c1cc2nc(NCc3cccc(Cl)c3)ccn2n1`: the fluorescence intensity was 3660. In the case of `O=C(Nc1ccccc1C(=O)N1CCCCCC1)c1ccccc1Cl`, the fluorescence intensity was 6360.

On to `CCn1c(=O)cc(OCC(=O)NCCCN2CCN(c3cccc(Cl)c3)CC2)c2ccccc21`, for which the fluorescence intensity is 20500 (active). Under `O=S(=O)(NCc1ccccc1)c1ccc(S(=O)(=O)N2CCCC2)cc1` stands 4970; under `Cc1ccccc1CN1CCN(C(=O)c2cccc(F)c2)CC1`, 2980; under `Cc1ccc2oc(C(=O)N3CCN(C)C[C@@H]3C(C)C)c(C)c2c1`, 3260. Take `COc1ccc(C(=O)OCC(=O)NC(=O)CCSc2ccccc2)cc1`: the fluorescence intensity was 2520. Consider `CC1CCN(S(=O)(=O)c2ccc(S(=O)(=O)NCc3cccnc3)cc2)CC1`, for which the fluorescence intensity is 4180. Under `CC(C)CNC(=S)NNC(=O)c1nn(C)cc1Cl` stands 8820; under `COC(=O)C1C(=O)NCC1c1ccc(OC)cc1` (stereo not given), 17100 (active). As for `O=C(O)CSc1c2c(nc3cc(C(=O)Nc4cccc(C(F)(F)F)c4)ccc13)CCCC2`, the fluorescence intensity was 5110. To `COC(=O)c1ccc2c(c1)S(=O)(=O)NC2C` (stereo not given) belongs 5730; to `CCC(C(=O)Nc1ncccn1)(C(F)(F)F)C(F)(F)F`, 3150.

`CC(C)CCNC(=O)CCNS(=O)(=O)c1ccc(Cl)cc1`: the fluorescence intensity was 19700 (active). To `COC(=O)c1cnn2c(C(F)(F)F)cc(-c3ccco3)nc12` belongs 4440; to `Cc1ccc(C)c(NC(=O)c2ccc3nccnc3c2)c1`, 4320. Under `CC(C)N1CCC(=NNc2ccc([N+](=O)[O-])cc2S(=O)(=O)N2CCOCC2)CC1` stands 3480; under `O=C(C1CCCO1)N(Cc1ccccc1)c1ccccc1` (stereo not given), 16100 (active). Under `COc1ccc(-c2ccc(C(=O)NCCN3CCOCC3)c3occc23)c(C)c1` stands 3620; under `Cc1nnc(SCc2ccc(C(=O)c3ccc(Cl)cc3)o2)n1-c1ccccc1`, 6940. For the compound `COc1ccc(/C=N/Nc2ncnc3sc4c(c23)CCCC4)cc1O`, the fluorescence intensity was 1980. For `COc1ccccc1Nc1ncc(C(C)=O)c(C)n1`, the fluorescence intensity was 2840. With `COc1ccc(C)cc1NC(=O)NCc1ccccn1`, the fluorescence intensity is 2130. `Cn1c(SCC(=O)c2cccs2)nnc1-c1ccco1`: the fluorescence intensity is 8030.

Turning to `CC1(C)OC(=O)C2=C(C[C@@H](C3CC3)O[C@H]2c2ccc(Cl)cc2)O1`, the fluorescence intensity is 5960. Consider `O=C1OC(NC(=O)c2ccccc2)C(N2CCOCC2)=C1Cl` (stereo not given), for which the fluorescence intensity was 21900 (active). Under `COc1ccc(Sc2ccc(NC(=O)c3cccc(Cl)c3)cc2C#N)cc1` stands 3440. Under `CS(=O)(=O)N(CC(=O)N1CCc2ccccc2C1)c1ccc(Br)cc1` stands 4000; under `CC(C)(C)OC(=O)N[C@H](C(=O)OC(C)(C)C)c1ccc(Br)cc1`, 3740; under `O=C(Nc1ccc(Cl)c(C(F)(F)F)c1)C1Cc2c(-c3ccccc3Oc3ccccc3)ccnc2O1` (stereo not given), 3930. To `CCOC(=O)N(C)c1c(CC)nc2c(OCc3ccccc3C(=O)OC)cccn12` belongs 3540.

In the case of `C/C(=N/NC(=O)c1ccncc1)c1ccc2c(c1)OCO2`, the fluorescence intensity is 3750.

With `COc1ccc(CCNC(=O)c2c(C)nn(-c3ccccc3)c2Cl)cc1`, the fluorescence intensity was 5520. Under `CC(=O)NCC(=O)N1CCC(n2nccc2NC(=O)CCCc2ccccc2)CC1` stands 6400. Under `CCOc1ccc(C(=O)NC2CCN(CC(=O)NCc3cccs3)CC2)cc1` stands 4320. As to `CCOCCCNS(=O)(=O)Cc1ccccc1`, the fluorescence intensity was 18800 (active). To `COC(=O)c1sccc1NC(=O)CC1C(=O)NCCN1C(=O)Nc1ccc(F)cc1F` (stereo not given) belongs 6320; to `CN1C(=O)C2(OCCCO2)c2cc(Cl)ccc21`, 3420.

`O=c1c2ccccc2nc(CBr)n1-c1ccc(Cl)cc1`: the fluorescence intensity was 3850. Regarding `Cc1c(S(=O)(=O)NCc2ccccc2)c(=O)n(C)c(=O)n1C`, the fluorescence intensity was 4270. To `CC(=O)c1ccc(-c2cnc3c(NC=O)cc(-c4cccc(NS(C)(=O)=O)c4)cn23)cc1` belongs 4010; to `Cc1ccc(C(=O)N2CCCc3ccccc32)c(Cl)c1`, 3770; to `COc1cc(C(O)c2nc(-c3cnn(C)c3)cs2)ccc1F` (stereo not given), 3800. Regarding `COc1cc2ccccc2cc1C(=O)Nc1ccc(S(=O)(=O)Nc2cc(C)on2)cc1`, the fluorescence intensity is 18400 (active). To `N#C/C(=C\c1ccc(N2CCOCC2)o1)C(=O)N1CCOCC1` belongs 3190. As for `CCOC(=O)c1cc2c(ccn2C)n1CC(=O)N1CCC(C)CC1`, the fluorescence intensity was 4040. Under `Oc1ccc(Cl)cc1/C=N/c1nc2ccccc2[nH]1` stands 22500 (active); under `O=C(CNC(=O)c1ccccc1F)c1ccc(Br)cc1`, 4100. To `O=C(NCc1ccco1)c1ccc(Cn2c(=O)c3sccc3n(Cc3ccc(F)cc3)c2=O)cc1` belongs 5200. To `CCOC(=O)C1=C(CSc2nccn2C)NC(=O)NC1c1ccc(OC)cc1` (stereo not given) belongs 24300 (active); to `Cc1cc2oc3ccc(NCCC4CCCN4C)cc3c(=O)c2cc1C` (stereo not given), 5120; to `CC1CCc2c(sc3nc4n(c(=O)c23)CCS4)C1` (stereo not given), 8310. Turning to `COc1ccc(OC)c(Cc2nnc(CCC(=O)NC3CCCC3)o2)c1`, the fluorescence intensity is 2020. To `O=C(CNC(=O)c1cc2c(s1)CCC2)Nc1ccccc1Br` belongs 24100 (active); to `CCOc1ccc(C(C)=O)cc1COC(=O)CNC(=O)c1cccs1`, 6570. Under `CC(C)C1C(=O)N(Cc2cn(CCC3OCCO3)nn2)CCS(=O)(=O)N1Cc1ccc(-c2ccccc2C(F)(F)F)cc1` (stereo not given) stands 5850; under `Cc1ccc(Nc2cc(=O)n(C3CCCCC3)c(=O)[nH]2)cc1C`, 3080; under `Cc1ccc2nc(NCCCNC(=O)c3cnccn3)c(C#N)cc2c1`, 20100 (active). Under `OC[C@@H]1CN(Cc2ccc(-c3ccccc3)cc2)C[C@H](n2cnc3c(NC4CCCC4)ncnc32)O1` stands 3740. As for `CC(=O)Nc1ccc(S(=O)(=O)N2CCC(NC(=O)c3ccccc3)CC2)cc1`, the fluorescence intensity is 3580. To `O=C(NCc1ccco1)C1CCCN1S(=O)(=O)c1ccccc1C(F)(F)F` (stereo not given) belongs 4200. Under `COc1ccc(OC)c(S(=O)(=O)NCCC(C)C)c1` stands 4230. For `O=C(NCCCN1CCCCC1)c1ccc2c(c1)NC(=O)C(N1CCOCC1)S2` (stereo not given), the fluorescence intensity was 20400 (active).

Consider `Cc1ccc(S(=O)(=O)N2CCCC(C(=O)N3CCN(C)CC3)C2)cc1` (stereo not given), for which the fluorescence intensity was 5490. For the compound `C=CCn1c(COc2cccc3cccnc23)nnc1SCC(=O)OC`, the fluorescence intensity was 21200 (active).

With `CCn1c(CSc2nc(C)cc(C)n2)nnc1SCC(N)=O`, the fluorescence intensity was 4570. Take `COc1ccc(C2=NS(=O)(=O)N(C)C(C(=O)N3CCCCC3)=C2)cc1`: the fluorescence intensity was 5200.

For the compound `CCOC(=O)c1sc(N)c(C#N)c1COC(=O)C1=COCCO1`, the fluorescence intensity is 4150. As for `O=C(COc1ccc2c3c(c(=O)oc2c1)CCC3)NC1CCCCC1`, the fluorescence intensity was 9280. Consider `Cc1cccc(CCNS(=O)(=O)c2ccc(S(=O)(=O)NC3CCCC3)cc2)c1`, for which the fluorescence intensity is 23700 (active). On to `O=C1C(Cl)=C(N2CCOCC2)C(=O)N1c1ccccc1`, for which the fluorescence intensity is 5720. To `CCc1nc2oc3ccccc3c(=O)c2c(=O)n1Cc1ccc(OC)cc1` belongs 17100 (active). Under `CC(C)(C)OC(=O)N1CCN(C(=O)c2[nH]c(C(F)(F)F)nc2-c2ccccc2)CC1` stands 5720.

`CCOc1ccc(NC(=O)c2ccc(NC(=O)COC(=O)c3ccc(NC(=O)CC#N)cc3)cc2)cc1`: the fluorescence intensity is 4430. For the compound `O=C(NCc1ccco1)C1CCCN(S(=O)(=O)c2cnc[nH]2)C1` (stereo not given), the fluorescence intensity is 5600.

These data come from PubChem BioAssay AID624483 (NMMLSC, 2012).
